Measurements from PubChem BioAssay AID2283097 (EPA ToxCast).
Results filed as inconclusive are left out. Activity calls are given as the source filed them. The calls were made as follows: active = hit-call score of the fitted dose curve at least 0.9, where 1 is the maximum; inconclusive = response in the unintended direction; inactive = score below 0.9.

Molecular target: human CYP1B1, CYP1B1 (gene 1545) (UniProt Q16678)
Test: NVS_ADME_hCYP1B1: NovaScreen (NVS) CYP450-related Enzyme Activity (ADME) Assay for human CYP1B1
Procedure: NVS_ADME_hCYP1B1 is a biochemical, single-readout assay that uses extracted gene-proteins in a cell-free assay. Measurements were taken 1 hour after chemical dosing in a 96-well plate.NVS_ADME_hCYP1B1 is one of one assay component(s) measured or calculated from the NVS_ADME_hCYP1B1 assay. It is designed to make measurements of enzyme activity, a form of enzyme reporter, as detected with fluorescence intensity signals by Fluorescence technology.Data from the assay component NVS_ADME_hCYP1B1 was analyzed into 1 assay endpoint. This assay endpoint, NVS_ADME_hCYP1B1, was analyzed in the positive analysis fitting direction relative to Acetonitrile as the negative control and baseline of activity. Using a type of enzyme reporter, loss-of-signal activity can be used to understand changes in the enzymatic activity as they relate to the gene CYP1B1. Furthermore, this assay endpoint can be referred to as a primary readout, because this assay has produced multiple assay endpoints where this one serves a enzymatic activity function. To generalize the intended target to other relatable targets, this assay endpoint is annotated to the cyp intended target family, where the subfamily is xenobiotic metabolism.
Binding assays used specific radioligands (tritiated, iodinated) with non-radioactive competitive displacement ligands in agonist or antagonist protocols (as indicated) and various reference compounds and inhibitors to titrate specific binding to receptors and transporters. Most enzyme assays (CYPs, kinases, phosphatases, proteases, HDACs) used recombinant protein and specific substrates (fluorescence mostly, some colorimetric and radioactive) and inhibitors, followed by a biochemical separation of substrate and product. All assays for the biochemical HTS were initially run in duplicate at a single concentration (10 uM for CYP450 assays and 25 uM for all others). Assay-chemical combinations meeting a pre-defined threshold (e.g., 30% inhibition and other criteria defined below) were then run in singleton concentration-response format with maximum concentration of 20 uM for CYPs and 50 uM for all others. Each assay was run with positive and negative controls, and concurrent controls on every plate. The follow-up (secondary) screen tested active chemical-pairs in concentration series, as well as a few additional assays not tested in the primary screen, some selected negative inactives, and several cases re-run in the concentration series for confirmatory purposes.

Chain of human CYP1B1, CYP1B1 (gene 1545) (Q16678 whole entry, looked up): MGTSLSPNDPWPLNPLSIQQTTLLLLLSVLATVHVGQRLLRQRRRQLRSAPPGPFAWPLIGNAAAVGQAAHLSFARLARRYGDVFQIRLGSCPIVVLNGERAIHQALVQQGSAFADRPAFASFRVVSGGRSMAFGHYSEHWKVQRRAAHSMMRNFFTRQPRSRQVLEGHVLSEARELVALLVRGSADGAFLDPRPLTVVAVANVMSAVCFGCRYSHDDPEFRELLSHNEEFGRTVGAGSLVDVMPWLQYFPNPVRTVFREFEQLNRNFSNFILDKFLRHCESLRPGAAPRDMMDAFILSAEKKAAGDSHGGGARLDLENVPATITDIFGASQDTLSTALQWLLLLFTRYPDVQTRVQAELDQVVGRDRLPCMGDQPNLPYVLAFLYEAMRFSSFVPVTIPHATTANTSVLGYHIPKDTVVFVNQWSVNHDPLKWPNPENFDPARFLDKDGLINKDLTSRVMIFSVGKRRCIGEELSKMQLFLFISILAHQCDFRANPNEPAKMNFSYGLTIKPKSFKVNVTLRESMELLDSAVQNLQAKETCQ

Structure (SMILES)	outcome	AC50
CCCN(CCOc1c(Cl)cc(Cl)cc1Cl)C(=O)n1ccnc1	inactive	–
Cc1ccc(-c2c(Cl)nc(C#N)n2S(=O)(=O)N(C)C)cc1	inactive	–
Cc1ccn2nc(S(=O)(=O)Nc3c(F)cccc3F)nc2n1	inactive	–
COP(=S)(OC)SCn1nnc2ccccc2c1=O	–	498 nM (active)
